Results on 62 molecules are retold here after PubChem BioAssay AID1671202 (University of Kansas High Throughput Screening Laboratory, 2021).

As usually defined, the inhibition is the change of the read-out against control, counted positive when it falls.

Where “and” joins values, the source holds several entries; their conditions need not be identical. Identical values can stand only once. Among all 190,000 compounds or so, about 6,900 (3.6%) were called active. The sample holds actives, similar compounds and a random draw of the others, so the mix is not that of the screen. Cut-off read from the data, not from the text of the source: active = inhibition above about 50%; inactive = the rest. The source holds several records for some structures; these can differ, active in one and inactive in another.

The target of this test is Huntingtin (Homo sapiens) (UniProt P42858). In words: mutant huntingtin-calmodulin interaction inhibitors – biochemical, AlphaScreen, primary screen (AID 1671202).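 For inhibition: 0% = both proteins with DMSO and 100% = one protein alone.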 The settings on record: AlphaScreen His-mHTT/GST-CaM binding, luminescence; at 15 µM, stronger effect = higher value. (In general: Alpha assays give light when donor and acceptor beads are brought close together.)
Chain of Huntingtin (Homo sapiens) (P42858 whole entry, looked up, stated change not applied): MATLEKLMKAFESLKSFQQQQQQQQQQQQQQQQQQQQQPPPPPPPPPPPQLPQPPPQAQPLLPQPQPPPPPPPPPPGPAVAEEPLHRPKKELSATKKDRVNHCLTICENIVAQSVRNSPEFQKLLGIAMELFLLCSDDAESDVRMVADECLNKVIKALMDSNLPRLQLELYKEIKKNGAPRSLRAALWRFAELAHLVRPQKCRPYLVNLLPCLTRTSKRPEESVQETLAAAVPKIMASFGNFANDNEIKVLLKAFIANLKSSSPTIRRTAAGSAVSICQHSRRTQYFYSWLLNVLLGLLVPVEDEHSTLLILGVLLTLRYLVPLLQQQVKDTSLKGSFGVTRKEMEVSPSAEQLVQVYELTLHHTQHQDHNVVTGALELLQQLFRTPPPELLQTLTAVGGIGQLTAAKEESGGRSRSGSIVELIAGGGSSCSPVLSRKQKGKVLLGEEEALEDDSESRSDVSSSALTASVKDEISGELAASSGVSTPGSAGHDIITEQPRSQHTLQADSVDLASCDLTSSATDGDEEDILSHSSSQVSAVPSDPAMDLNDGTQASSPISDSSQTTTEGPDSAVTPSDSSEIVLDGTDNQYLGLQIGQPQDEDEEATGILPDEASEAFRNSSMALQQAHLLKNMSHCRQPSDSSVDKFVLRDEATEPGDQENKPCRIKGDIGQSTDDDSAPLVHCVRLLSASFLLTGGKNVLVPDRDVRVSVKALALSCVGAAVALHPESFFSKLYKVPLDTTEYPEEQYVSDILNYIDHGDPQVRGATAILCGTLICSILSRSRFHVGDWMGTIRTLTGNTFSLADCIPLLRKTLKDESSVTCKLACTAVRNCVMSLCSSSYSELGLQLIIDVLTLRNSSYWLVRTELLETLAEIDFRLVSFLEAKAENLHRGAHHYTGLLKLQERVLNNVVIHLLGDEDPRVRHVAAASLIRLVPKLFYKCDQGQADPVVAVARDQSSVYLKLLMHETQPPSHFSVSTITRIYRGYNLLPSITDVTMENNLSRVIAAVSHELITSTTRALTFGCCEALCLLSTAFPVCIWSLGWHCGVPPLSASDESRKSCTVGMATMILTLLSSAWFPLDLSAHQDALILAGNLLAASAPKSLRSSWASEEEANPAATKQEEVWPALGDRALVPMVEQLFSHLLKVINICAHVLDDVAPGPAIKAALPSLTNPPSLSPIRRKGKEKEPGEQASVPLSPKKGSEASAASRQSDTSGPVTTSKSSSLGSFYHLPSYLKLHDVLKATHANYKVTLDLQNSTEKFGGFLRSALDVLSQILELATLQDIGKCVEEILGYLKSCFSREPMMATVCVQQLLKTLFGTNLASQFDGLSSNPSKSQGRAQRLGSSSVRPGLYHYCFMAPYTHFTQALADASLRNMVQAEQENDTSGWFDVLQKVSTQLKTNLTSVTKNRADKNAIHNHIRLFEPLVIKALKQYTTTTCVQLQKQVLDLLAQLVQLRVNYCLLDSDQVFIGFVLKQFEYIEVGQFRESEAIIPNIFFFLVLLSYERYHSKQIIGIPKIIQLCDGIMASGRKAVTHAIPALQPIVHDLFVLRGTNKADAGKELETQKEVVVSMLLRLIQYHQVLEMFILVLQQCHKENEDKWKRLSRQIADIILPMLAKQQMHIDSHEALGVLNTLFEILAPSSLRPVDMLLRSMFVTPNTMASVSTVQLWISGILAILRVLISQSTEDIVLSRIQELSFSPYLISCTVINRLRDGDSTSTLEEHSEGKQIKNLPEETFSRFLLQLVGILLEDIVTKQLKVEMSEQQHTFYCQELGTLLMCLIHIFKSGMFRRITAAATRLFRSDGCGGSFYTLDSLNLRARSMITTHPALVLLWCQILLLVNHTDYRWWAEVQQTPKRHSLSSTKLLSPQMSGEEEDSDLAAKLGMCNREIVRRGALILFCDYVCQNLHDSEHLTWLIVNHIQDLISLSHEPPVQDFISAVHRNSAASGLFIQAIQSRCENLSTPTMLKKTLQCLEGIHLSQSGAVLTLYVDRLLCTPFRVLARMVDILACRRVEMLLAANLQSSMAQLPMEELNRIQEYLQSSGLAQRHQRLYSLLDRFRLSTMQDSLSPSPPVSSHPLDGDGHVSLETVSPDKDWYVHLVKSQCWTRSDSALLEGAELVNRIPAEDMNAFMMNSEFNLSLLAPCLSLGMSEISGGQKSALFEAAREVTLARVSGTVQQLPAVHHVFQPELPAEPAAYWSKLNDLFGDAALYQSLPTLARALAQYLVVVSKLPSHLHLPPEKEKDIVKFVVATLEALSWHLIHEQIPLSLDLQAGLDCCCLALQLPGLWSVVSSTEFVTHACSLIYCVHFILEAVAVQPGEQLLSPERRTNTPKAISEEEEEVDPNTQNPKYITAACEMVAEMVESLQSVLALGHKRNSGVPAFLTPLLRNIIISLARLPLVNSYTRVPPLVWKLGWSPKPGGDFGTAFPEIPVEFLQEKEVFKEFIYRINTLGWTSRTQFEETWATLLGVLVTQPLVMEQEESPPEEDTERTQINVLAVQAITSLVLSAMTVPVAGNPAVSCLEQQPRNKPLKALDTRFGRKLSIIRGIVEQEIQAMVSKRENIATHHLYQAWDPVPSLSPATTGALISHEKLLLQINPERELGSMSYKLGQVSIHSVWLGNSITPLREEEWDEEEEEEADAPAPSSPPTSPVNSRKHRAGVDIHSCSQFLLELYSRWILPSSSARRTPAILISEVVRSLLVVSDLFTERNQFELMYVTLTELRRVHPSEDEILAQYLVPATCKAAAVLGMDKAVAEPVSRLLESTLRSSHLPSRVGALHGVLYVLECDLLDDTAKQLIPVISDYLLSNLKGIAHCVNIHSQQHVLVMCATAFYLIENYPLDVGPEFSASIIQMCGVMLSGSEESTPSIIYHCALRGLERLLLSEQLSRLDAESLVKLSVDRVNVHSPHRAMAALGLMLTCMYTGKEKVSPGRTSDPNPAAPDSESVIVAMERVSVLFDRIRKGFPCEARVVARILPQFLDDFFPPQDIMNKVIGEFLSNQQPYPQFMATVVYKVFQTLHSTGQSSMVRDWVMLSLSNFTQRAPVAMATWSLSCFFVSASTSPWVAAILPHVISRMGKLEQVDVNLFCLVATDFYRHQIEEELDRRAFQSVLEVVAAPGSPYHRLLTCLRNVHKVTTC
For the molecule `O=C(Nc1ccc(S(=O)(=O)Nc2ccccn2)cc1)C1OC2OC3(CCCCC3)OC2C2OC3(CCCCC3)OC12` (configuration not stated), the inhibition is 22.5% (inactive).

With `O=C(NCc1ccc(F)cc1)c1ccc2c(c1)NC(=O)C(N1CCCCC1)S2` (configuration not stated), the inhibition is -10% (inactive). The entry for `COc1ccc2c(c1)OCC/C2=N\OC(=O)c1cc(Cl)ccc1OC` is “inactive”; for `CC(=O)Nc1cccc(N=Cc2ccc(Cl)cc2Cl)c1` it is -2% (inactive). The figure for `COc1ccc(-c2c(C(F)(F)F)oc3cc(O)ccc3c2=O)cc1` is 10% (inactive) and -0.6% (inactive); for `CN1CCC(NC(=O)C2CCN(c3nc4ccc(-c5ccsc5)nc4s3)CC2)CC1` it is 70.8% (active).

For the molecule `CCCNC(=O)C1CCN(Cc2c(C)n(CC)c3ccccc23)CC1`, the inhibition was 7.5% (inactive). To `O=C(Nc1ccccc1-c1nc2ccccc2[nH]1)c1ccccc1Cl` belongs 45.7% (inactive); to `CCCc1cc(C2CCCN2Cc2cc(OC)c(OC)cc2OC)no1` (configuration not stated), 37.6% (inactive). To `COc1ccc(-c2noc(C3CCN(CC(=O)Nc4ccc(C)c(F)c4)CC3)n2)cc1` belongs -6.73% (inactive). To `COc1cc(/C=C2\C(=O)Nc3ccc(Br)cc32)ccc1O` belongs 100% (active); to `C=Cc1ccc(CN2C(=O)N(c3ccc(F)cc3)c3ncccc3S2(=O)=O)cc1`, -1.5% (inactive); to `O=C(c1ccc(-c2ccsc2)nc1)N1CCOCC1`, -3.2% (inactive). As to `O=C(NCc1ccc(F)cc1)c1cccc(N2CCNC(c3ccccc3)C2)n1` (configuration not stated), the inhibition was 44.2% (inactive). The figure for `Cc1ccc(N2CCN(C3CCCCCC3)CC2)cc1` is 7.2% (inactive); for `COc1cc2c(cc1NC(=O)c1ccc(OC)c(OC)c1OC)oc1ccccc12` it is -2.6% (inactive); for `O=C(Nc1cccc(Cl)c1)C1CCN(c2nccn3nc(-c4ccccc4)cc23)CC1` it is 4.34% (inactive).

As to `O=C1C2C3C=CC(C4CC34)C2C(=O)N1CC1CCCO1` (configuration not stated), the inhibition was 0.3% (inactive). On to `CC(C)NC(=O)c1ccccc1NC(=O)c1ccc([N+](=O)[O-])cc1`, for which the inhibition was -2.9% (inactive). To `Cc1ccc(C(=O)Nc2cc(-c3ccccn3)no2)cc1` belongs 1.2% (inactive). The figure for `CCOCCCNC(=O)C1CCCN(c2nccc(C)n2)C1` (configuration not stated) is -8.18% (inactive). Take `c1ccc(-n2ncc(-c3nn[nH]n3)n2)cc1`: the inhibition is 59% (active) and -6.45% (inactive). Take `O=C(N1CCOCC1)[n+]1ccc(/C=C/c2ccc(Cl)cc2)cc1`: the inhibition was 8% (inactive). With `O=C(C1c2ccccc2Oc2ccccc21)N1CCN(c2ccc([N+](=O)[O-])cc2)CC1`, the inhibition is -2.2% (inactive). For the molecule `CC(NC(=O)C1CCN(c2nccn3nc(-c4ccccc4)cc23)CC1)c1ccc(F)cc1` (configuration not stated), the inhibition is -3.07% (inactive).

As to `CCOc1ccc(CC(=O)N2CCCC3(C2)Nc2cccnc2NC3=NC2CCCC2)cc1` (configuration not stated), the inhibition was 11.4% (inactive). The figure for `CSc1ccc(Oc2cccc3c2S(=O)(=O)N([C@H](C)c2ccccc2)C[C@@H](COCc2ccccc2)O3)cc1C` is -4.7% (inactive); for `O=C(C[C@H]1C(=O)N(c2ccc(F)c(F)c2)C[C@@H]1Cc1ccccc1)Nc1ccccc1` it is 52.3% (active).

In the case of `O=C1[C@H]2OC[C@H](O2)[C@@H]2[C@H]1[C@H]1C=Cc3ccccc3N1[C@@H]2C(=O)c1ccc(F)cc1`, the inhibition was 91.4% (active). To `C=C(C)CN(CC)Cc1cccc(OC)c1OC` belongs -4.5% (inactive). Regarding `O=C1NC(c2cccc([N+](=O)[O-])c2)C(=C(O)c2ccc(Br)cc2)C1=O` (configuration not stated), the inhibition is 7.7% (inactive). The figure for `CCC(=O)NCc1csc(C2CCN(C(=O)c3cccs3)CC2)n1` is 5.45% (inactive). As for `CCS(=O)(=O)N1CCCC(OCc2nc(CCOC)no2)C1` (configuration not stated), the inhibition is -8.91% (inactive). As for `CSC1=C(C#N)C(c2cccs2)CC(=O)N1` (configuration not stated), the inhibition was -7.7% (inactive).

With `O=C(NCc1cccnc1)c1cnn2c1NC(c1cccs1)CC2C(F)(F)F` (configuration not stated), the inhibition was 4.91% (inactive). Take `CC(Cc1c[nH]c2ccccc12)NC(=O)c1ccncc1` (configuration not stated): the inhibition is 2.9% (inactive) and 3% (inactive). Regarding `O=C(Cc1ccccc1)ON=C1C=CC(=NOC(=O)c2ccccc2)C=C1`, the inhibition was 14% (inactive).

`COc1ccc(C=C2Oc3cc(OC(=O)c4ccc5c(c4)OCO5)ccc3C2=O)c(OC)c1OC`: the inhibition is 3.6% (inactive).

As to `CCNc1cc(N2CCCC(CCC(=O)N3CCN(c4ccccn4)CC3)C2)ncn1` (configuration not stated), the inhibition is 1.12% (inactive). The figure for `COc1ccc(CCNc2nc(C)nc3sc(C)cc23)cc1OC` is 0% (inactive); for `O=c1c(-c2ccc3c(c2)OCCO3)c(C(F)(F)F)oc2cc(O)cc(O)c12` it is 54.5% (active). `COc1ccc(C=C2Oc3c(ccc4c3CN(Cc3ccc(OC)c(OC)c3)CO4)C2=O)cc1OC`: the inhibition is 44% (inactive). To `CC1CCC2(CC1)NC(=O)N(CC(=O)NCc1ccco1)C2=O` (configuration not stated) belongs 1.16% (inactive); to `CCOc1cccc2cc(C(=O)Nc3nnc(-c4csc(C)n4)o3)oc12`, 54.6% (active); to `Cn1c(C2CCN(C(=O)Cc3ccccc3)C2)nc2ccncc21` (configuration not stated), -1.65% (inactive). To `COc1ccccc1-c1nc(C2CCN(C(=O)C3COc4ccccc4O3)CC2)no1` (configuration not stated) belongs 34.9% (inactive).

`CN(C)c1ccc(/C=C/CN2CCN(c3ccccc3F)CC2)cc1`: the inhibition was 72.5% (active). To `CCN(CC)C(=NS(=O)(=O)c1ccccc1)c1ccc(Cl)cc1` belongs -3% (inactive); to `Cc1ccc(NC(=O)Cn2cccc2-c2nnc(C3CCC3)o2)cc1`, 12.1% (inactive); to `CCOc1ccc2c(=O)c(Oc3ccccc3)coc2c1`, -2.3% (inactive). The figure for `N#C/C(=C\c1ccc(F)cc1)c1nc(-c2ccc([N+](=O)[O-])cc2)cs1` is 1.8% (inactive). The figure for `Cc1cc(-c2nnc(NC(=O)C3CC(=O)N(c4ccc(C)c(C)c4)C3)o2)n(C)n1` (configuration not stated) is 90.2% (active); for `CCOc1ccc(C2Nc3ccc4ncccc4c3C3=C2C(=O)CC(C)(C)C3)cc1` (configuration not stated) it is 3% (inactive). As to `COc1ccccc1CCC(=O)N1CCCn2nc(-c3cccc(C)c3)cc2C1`, the inhibition was 68.3% (active). On to `Cc1ccc(-c2ccc(CN3C(C(C)C)C(=O)N(Cc4cn(CCC5OCCO5)nn4)CCS3(=O)=O)cc2)cc1` (configuration not stated), for which the inhibition is 14.9% (inactive). Take `COc1ccc(-c2nc(SCC(=O)Nc3ccc(OC(F)(F)F)cc3)[nH]c(=O)c2C#N)cc1`: the inhibition was 14% (inactive). As for `C=CCN(CC=C)S(=O)(=O)c1ccc(C(=O)Nc2nnc(-c3ccc(F)cc3)o2)cc1`, the inhibition was 6% (inactive). The figure for `Cc1ccc(-c2cc3c(N4CCC(C(=O)NCc5cccnc5)CC4)nccn3n2)cc1C` is 59.9% (active); for `Cc1ccccc1Cc1c(C)nc2c(C(=O)NC3CCCCC3)cnn2c1C` it is 3% (inactive). To `Cc1nc(-c2ccc(N3CCN(C(=O)C4CCCO4)CC3)nc2)no1` (configuration not stated) belongs -5.6% (inactive). `O=C(c1ccc(F)cc1)N1CCc2nc[nH]c2C1`: the inhibition is -20.2% (inactive).

For `O=[N+]([O-])c1ccccc1/C=C/CN1CCN(c2ccccc2)CC1`, the inhibition is 32.8% (inactive).
